FECH inh: inhibitors of human ferrochelatase | AID 1671448 | purified FECH, Ni-mesoporphyrin absorbance 550 nm | calls only at 10 µM (by protocol) | P22830 | hit rate 3.3% among 20,000;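 active = enzyme reaction rate more than 3 SD below the solvent-only control wells on the same plate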;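 note: lower slope than DMSO wells means FECH inhibition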
Target sequence (P22830 whole entry, looked up): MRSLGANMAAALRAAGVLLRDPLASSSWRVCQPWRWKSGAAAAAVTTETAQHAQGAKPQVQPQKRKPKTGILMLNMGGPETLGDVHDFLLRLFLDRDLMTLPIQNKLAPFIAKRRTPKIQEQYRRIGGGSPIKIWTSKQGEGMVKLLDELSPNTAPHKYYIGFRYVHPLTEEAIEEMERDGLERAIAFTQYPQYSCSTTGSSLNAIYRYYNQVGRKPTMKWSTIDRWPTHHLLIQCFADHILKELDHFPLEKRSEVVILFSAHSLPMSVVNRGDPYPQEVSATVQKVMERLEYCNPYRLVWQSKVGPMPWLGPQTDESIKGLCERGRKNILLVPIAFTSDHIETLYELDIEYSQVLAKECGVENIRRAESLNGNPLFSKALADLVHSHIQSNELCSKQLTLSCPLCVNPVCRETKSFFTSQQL
Numbers without * were called inactive; i = inactive; + = active, no number. Many of the other results were omitted from the sample, so hits are more common in it than they were.

SMILES | FECH inh
Cc1ccnc(NCCNC(=O)c2nn(C)c(=O)c3ccccc23)c1 | i
Cc1ccccc1CC(=O)NCCn1c(C(F)(F)F)nc2cccnc21 | i
Cc1ccc(NC(=O)CN2C(=O)c3cccnc3Sc3ccccc32)cc1F | +
Cc1cccc(C)c1NC(=O)CN1CCN(Cc2ccccc2Cl)S1(=O)=O | i
Cc1cc(C)n(-c2cc(Nc3ccc(Cl)cc3)ncn2)n1 | i
CCC(Oc1ccccc1)C(=O)Nc1ccc(C)c(OCc2cc(=O)n3cccc(C)c3n2)c1 (stereo not drawn) | i
COc1ccccc1CCC(=O)NCCn1c(C(F)(F)F)nc2cccnc21 | i
Cc1ccc(S(=O)(=O)Nc2nc3n(n2)C(c2ccccc2)C=C(c2ccc(Cl)cc2)N3)cc1 (stereo not drawn) | i
CCOc1ccc(NC(=O)CN2CCCN(Cc3ccc(Cl)cc3)S2(=O)=O)cc1 | +
Cc1ccc(N2C(=O)CCS2(=O)=O)cc1S(=O)(=O)Nc1ccccc1Cl | i
COCCNc1nc(Nc2ccc3c(c2)OCO3)c2cnn(-c3ccccc3)c2n1 | i
COc1ccccc1CNc1nc2nc(CNc3cccc(C(F)(F)F)c3)cc(=O)n2[nH]1 | i
CCn1c(=O)n(CCOc2ccc(F)cc2)c(=O)c2cnc(-c3ccc(Cl)cc3)nc21 | +
CN(C)C(=O)c1cc(-c2cnc(-c3ccccn3)nc2)nc2cc(F)ccc12 | i
Cn1nc(C(=O)NCc2ccccc2)c2c1CCN(C(=O)c1ccccc1)C2 | i
CCN1CCN(c2nc(Nc3ccc(OC)cc3)c3cnn(-c4ccccc4)c3n2)CC1 | i
COc1cccc(-c2cc(N3CCN(S(=O)(=O)c4ccc(OC)c(Cl)c4)CC3)ncn2)c1 | i
COc1ccc(Cl)cc1S(=O)(=O)N1CCC(n2c(C(F)(F)F)nc3cccnc32)CC1 | i
COc1ccc(CN2CCCN(CC(=O)Nc3cc(OC)cc(OC)c3)S2(=O)=O)cc1 | i
O=C(NCCc1nc(-c2ccccc2)no1)C1CC(=O)N(C2CC2)C1 (stereo not drawn) | i
Cc1cccc(N(Cc2nc3nc(C)cc(C)n3n2)C(=O)c2cccc(Cl)c2)c1 | +
FC(F)(F)c1ccc(-c2ccnc3[nH]ccc23)nc1 | i
COc1cccc(OC)c1C(=O)Nc1ccc(Cl)c(N2CCCS2(=O)=O)c1 | i
COc1ccccc1CNC(=O)CN(C)Cc1ncc(C)[nH]1 | i
CCc1ccc(S(=O)(=O)NCCn2c(-c3ccc(C)cc3)nc3cccnc32)cc1 | i
SMILES | FECH inh
COC(=O)CN1C(=O)C2CCCCN2C(=O)c2ccccc21 (stereo not drawn) | i
Cc1ccc(C(=O)N(Cc2nc3nc(C)cc(C)n3n2)c2ccc(Cl)cc2)cc1 | i
CC(C)(C)c1ccc(CN(Cc2ccco2)S(=O)(=O)c2ccc(S(N)(=O)=O)cc2)cc1 | i
CC(NC(=O)C1CCN(c2ncnc3c2nc2n3CCCCC2)CC1)c1ccccc1 (stereo not drawn) | i
COc1ccc(S(N)(=O)=O)cc1-c1noc(C2CCCCC2)n1 | i
CC(C(=O)Nc1ccccn1)N1CCc2[nH]nc(-c3ccc(F)c(F)c3)c2C1 (stereo not drawn) | i
CCOC(=O)c1ccccc1NC(=O)CN1CCN(Cc2ccccc2C)S1(=O)=O | i
O=C(NCCN1CCCOC1=O)C1CCN(Cc2ccco2)CC1 | i
O=C(Nc1nc2n(n1)C(c1ccccc1Cl)C=C(c1ccccc1)N2)c1ccco1 (stereo not drawn) | i
Cc1ccc(NC(=O)CC(=O)N2CCN3C(=O)CNC(=O)C3C2)c(C)c1 (stereo not drawn) | i
Cc1cccc(CN2CCCN(CC(=O)NC3CCCCC3)S2(=O)=O)c1 | i
CCc1cc2c(cc3c(=O)n(CC(=O)NCCc4ccc(S(N)(=O)=O)cc4)nc(CC)n32)s1 | i
CC(C)CCNC(=O)c1ccc(CN2C(=O)CCn3nc(-c4ccccc4)cc32)cc1 | i
Cn1nc(C(=O)O)c2c1CCN(C(=O)c1cccc(OCC(F)(F)F)c1)C2 | i
c1ccc(-c2csc(CCn3ccnc3-c3ccncc3)n2)cc1 | i
CCCC(=O)Nc1nc2n(n1)C(c1ccccc1Cl)C=C(c1ccccc1)N2 (stereo not drawn) | i
CCc1cc(Sc2ccc(NC(=O)Cc3cccc(F)c3)cc2)n2ncnc2n1 | i
CN1CCC(CNC(=O)c2cc3c(Cl)cccc3n2C)C1 (stereo not drawn) | i
NC(=O)C1CCN(Cc2cccc(C(=O)Nc3ccc4cccnc4c3)c2)CC1 | i
COc1ccc(OC)c(S(=O)(=O)NCCn2c(-c3ccccc3)nc3cccnc32)c1 | i
O=C(CSc1ccncc1)N1CCCC(c2ccccc2)C1 (stereo not drawn) | i
CCC1CN(C(=O)c2ccc(N)nc2)CCC(=O)N1Cc1ccccc1 (stereo not drawn) | i
COCCNC(=O)C1(C)Cn2c(cc3ccsc32)C(=O)N1Cc1ccccc1C (stereo not drawn) | +
CCOc1ccc(NC(=O)c2ccc(=O)n(Cc3ccc(F)cc3)c2)cc1 | i
Cc1nn(C)c(Cl)c1S(=O)(=O)N1CCCC2(CCN(C)CC2)CC1 | i
SMILES | FECH inh
COc1cccc(-c2[nH]cnc2-c2ccccc2)c1OC | i
COc1cccc(-c2cc(N3CCN(S(=O)(=O)c4cc(OC)ccc4OC)CC3)ncn2)c1 | +
Cc1ccc(Cl)cc1N1CCN(S(=O)(=O)c2cc(C(=O)N3CCCC3)cs2)CC1 | i
Cc1cccc(N2CCN(c3ncc(NS(=O)(=O)c4ccc(C)cc4C)cc3C(=O)O)CC2C)c1 (stereo not drawn) | i
Cc1c(-c2nccn2Cc2cccnc2)oc2ccccc12 | +
O=C(CCC(=O)N1CCN(CC2CCCO2)CC1)NC1CCCC1 (stereo not drawn) | +
COc1ccccc1CNC(=O)c1[nH]cnc1C(=O)NCCc1c[nH]c2ccccc12 | i
CCCC(=O)Nc1ccc(Sc2c(CC)c(C)nc3ncnn23)cc1 | i
CC1CCCCN1S(=O)(=O)c1cc2c(cc1Cl)NC(=O)CO2 (stereo not drawn) | i
CCOc1ccccc1C(=O)Nc1ccc(Sc2c(CC)c(C)nc3ncnn23)cc1 | +
c1cnc2c(-c3nccn3CCc3cnc[nH]3)cccc2c1 | i
Cc1oc(-c2ccccc2Cl)cc1C(=O)NCCN1CCNC1=O | i
CCN(CC)C(=O)Cn1c(=O)n(CC2CCC(C(=O)N3CCOCC3)CC2)c(=O)c2sccc21 (stereo not drawn) | i
CCCc1c(C)nc2ncnn2c1Sc1ccc(NC(=O)c2c(OC)cccc2OC)cc1 | i
CCOc1ccc(NC(=O)CN2CCCN(Cc3ccc(C)cc3)S2(=O)=O)cc1 | +
CCNC(=O)[C@@H]1C[C@@H](N)CN1C(=O)CN1CCN(c2cccc(C)c2)CC1 | i
CC(=O)c1ccc(NC(=O)CN2CCCN(Cc3ccccc3)S2(=O)=O)cc1 | i
CCc1noc(CN(CC)C(=O)C(c2cccc(C)c2)N(C)C)n1 (stereo not drawn) | i
CCCC1C=CCN1c1ncnc2sc3c(c12)CCNC3 (stereo not drawn) | +
Cn1c(CNS(=O)(=O)c2ccc(F)cc2)nc2cccnc21 | i
CC(=O)Nc1cccc(-c2ccc3[nH]ncc3c2)c1 | i
O=S(=O)(c1ccc(Cl)cc1)N1CCC(n2c(-c3ccccc3)nc3cccnc32)CC1 | i
CCCN(CCC)CCNC(=O)c1cccn1-c1nnc(N2CCCCC2)s1 | i
O=C(CCN1CCC(OCc2cccnc2)CC1)NC1CCCCCC1 | +
CCc1cccc(NC(=O)CSc2cc(Oc3cc(C)cc(C)c3)ncn2)c1 | +
COc1ccc(OC)c(CNC(=O)Cn2c(=O)c3cnc(-c4ccccc4)nc3n(C)c2=O)c1 | i
Cc1cc(C)n(CCC(=O)N(C)CCc2noc(C(C)C)n2)c(=O)n1 | +
